# Bioassay records from PubChem.
# These entries were drawn from the full list.
# aSyn 5UTR act – Activators via SNCA 5'UTR binding, MLPCN. alpha-synuclein 5'UTR reporter, activators screen. activity score, % (tested at 7.5 µM), hits read low. 300,000 compounds, 7.1% hits. AID 1814; in the data active = activity score below about -60%
# Starred values were filed as active, the others as inactive.
SMILES,aSyn 5UTR act
CCCN1CCC(=NNc2ccc(S(=O)(=O)N(CC)CC)cc2[N+](=O)[O-])CC1,79
O=C(N/N=C/c1cccs1)c1ccc2ccccc2c1,-240*
CCCCn1nnc(NC(=O)c2ccc(-c3ccccc3)cc2)n1,-129*
CC(=O)c1cccc(NC(=O)CSCc2ccccc2)c1,-100*
O=C(N/N=C/C(Br)=C/c1ccccc1)c1cc(-c2ccco2)[nH]n1,-62*
O=C(Nc1ccc(Cc2ccncc2)cc1)c1cccs1,-66*
CC1CCCC2(C1)NC(=S)c1c(sc3c1CCCC3)N2 (centres undefined),-63*
CC1Cc2cc(/C(O)=C3/C(=O)C(=O)N(CC4CCCO4)C3c3ccco3)ccc2O1 (centres undefined),-62*
Nc1ccc(Cc2nc3c(ccc4ccccc43)[nH]2)cc1,-171*
COc1ccc(N=C(N)SCc2ccccn2)cc1,-79*
Cc1ccc(-n2[nH]c(C)c(C=NCc3ccncc3)c2=O)cc1,-65*
c1ccc(-n2cnc3cc(NCc4ccccn4)ccc32)cc1,-66*
CCC(C)C(=O)Nc1nc2ccc(OC)cc2s1 (centres undefined),-167*
COc1ccc(N2C(=O)c3ccccc3NC2c2ccc(OC)c(COc3ccccn3)c2)cc1 (centres undefined),-77*
CC(=O)CSc1ncnc2c1oc1ccccc12,-65*
COc1ccc(N/C=C2/Sc3ccccc3NC2=O)cc1,-148*
c1ccc(CSc2ccc(-c3ccccn3)nn2)nc1,-62*
CC(C)(C)C(=O)Cn1ncc(Br)c(Br)c1=O,-92*
C(=N\Nc1nc2ccccc2s1)/c1ccccn1,101
CSc1cccc(NC(=O)c2sc3nc4n(c(=O)c3c2C)CCC4)c1,-131*
O=C(/C=C/c1cccc(F)c1)N1CCc2ccccc21,-111*
CCC(C)(C)c1ccc(OCCCC[n+]2cccc(C)c2C)c(C(C)(C)CC)c1,101
Cc1ccc(/C=C/c2nc3ccccc3s2)s1,71
Cc1nonc1NC(=O)c1oc2ccc(F)cc2c1C,-73*
N#Cc1c(/N=C/c2cccs2)sc2c1CCC2,-88*
SMILES,aSyn 5UTR act
Cc1nnsc1S(=O)c1ccc(F)cc1 (centres undefined),-68*
COc1ccc(-c2c(C)c3ccc(O)cc3oc2=O)cc1,-97*
COCCn1c(C)cc(C(=O)COC(=O)c2ccccc2Br)c1C,55
Cc1ccc(C(=O)OCC(=O)N2CCc3ccccc32)cc1,-70*
CCOc1ccc(/C=N/Nc2ccccc2)cc1,-75*
C=CCn1cccc(C(=O)Nc2ccc(OCC)cc2)c1=O,-155*
Cn1ccnc1SCC(=O)c1ccc(O)cc1,-65*
COc1ccccc1C(=O)Nc1ccc2ccccc2c1,-88*
COc1ccc(CCNC(=O)c2ccc3nc(N4CCCCC4)sc3c2)cc1OC,-131*
Cc1ccccc1OCCCCn1cnc2ccccc21,-83*
O=C(NC1CCCCC1)c1cc2cc(Br)ccc2o1,-138*
O=C(NCCC1=CCCCC1)Nc1ccc2nsnc2c1,-110*
O=C(Nc1cccc(F)c1)N1CC=C(c2ccc(Cl)cc2)CC1,-110*
CC(C)(C)c1ccc(/C=C(\c2nc3ccccc3[nH]2)S(=O)(=O)c2ccccc2)cc1,-78*
COc1ccc(N2C(N)=NC(N)=NC2(C)C)cc1,81
O=C(CCCc1ccccc1)Nc1ccccn1,-111*
Cc1ccc(/C(O)=C2\C(=O)C(=O)N(Cc3cccnc3)C2c2ccccc2[N+](=O)[O-])cc1 (centres undefined),-99*
CCCCCC(=O)N/N=C(\C)c1ccc(N2CCCCC2)cc1,-65*
CCn1ncc(Br)c1C(=O)Nc1ccc2c(c1)OCCO2,-94*
O=C(/C=C/c1ccccc1)CC(=O)c1ccccc1O,-201*
CC(NS(=O)(=O)c1cccc(Cl)c1)C(=O)Nc1ccc(-c2nc3ccccc3s2)cc1 (centres undefined),-139*
CCOC(=O)N/N=C/c1cc(C)n(-c2ccccc2)c1C,-75*
Cc1cc2[nH]c3ccccc3c2c(C)n1,-85*
O=C(Nc1ccc(Cl)cc1F)c1cccc2ccccc12,-63*
Cc1cccc(C)c1NC(=O)COC(=O)c1cccc2c1C(=O)c1ccccc1C2=O,68
SMILES,aSyn 5UTR act
Cc1ccc2cc(CN(CC3CCCO3)C(=S)Nc3ccccc3)c(=O)[nH]c2c1C (centres undefined),72
O=c1/c(=C\c2ccc3c(c2)OCO3)sc2n1CCCN=2,-83*
Clc1ccc(/C=C/c2ncc[nH]2)c(Cl)c1,-169*
CCc1ccc(NC(=O)C2C3/C=C\CCCCC32)cc1 (centres undefined),-165*
FCCCOc1ccc(/C=N/OCc2ccc(Cl)cc2)cc1,-70*
c1ccc(CSCc2cn3ccsc3n2)cc1,-176*
CC(=O)c1ccc(-c2ccc(C(=O)N3CCCc4ccccc43)o2)cc1,-66*
CC1CCN(C(=O)c2cc(-c3ccco3)on2)CC1,-140*
N/C(=N\OC(=O)c1ccc([N+](=O)[O-])cc1Cl)c1ccccn1,69
CCCCCC(=O)N/N=C(\C)c1ccc(NC(=O)c2ccco2)cc1,-107*
O=C(Nc1ccc(F)cc1F)c1cc2nc3c(c(C(F)(F)F)n2n1)CCCC3,-79*
O=C(Nc1ccc2nc(-c3ccccc3)oc2c1)c1ccco1,-227*
CC1=NC(=O)C(N=Nc2cccc(O)c2)N1c1ccccc1 (centres undefined),-260*
COCCCN=C1NN=C(c2cc(C)n(Cc3ccco3)c2C)CS1,94
Nc1c(Cl)cc(C2=NCCn3c2c2ccc([N+](=O)[O-])cc2[n+]3[O-])cc1Cl,61
Cc1ccc(N(C(=O)Nc2ccccc2)C2=NCC(C)S2)cc1 (centres undefined),-62*
COC(=O)c1cc(C(=O)N2CCN(c3cccc(C)c3C)CC2)cc([N+](=O)[O-])c1,78
COc1ccccc1OCCNC(=O)c1ccc(Br)cc1,-106*
Cc1nc(C)c(-c2csc(Nc3ncccc3C)n2)s1,-240*
CC(C)N(C(=O)CSc1ncnc2sc(-c3ccccc3)cc12)C(C)C,-88*
O=c1[nH]c2ccccc2nc1/C=C(\O)c1cccs1,-174*
CCN1CCN(C(=O)c2ccc3c(=O)n(CCc4ccccc4)c(=O)[nH]c3c2)CC1,-72*
CC(=O)Nc1nnc(SCc2ccccc2F)s1,-76*
COc1ccccc1N1CCN(C(=O)C2c3ccccc3Oc3ccccc32)CC1,81
O=C(Nc1ccc(NC(=O)c2cccs2)c(Cl)c1)c1ccco1,-123*
SMILES,aSyn 5UTR act
Cn1c(-c2ccc3ccccc3n2)nc2cnccc21,-74*
CCOc1ccc(C(=O)Nc2ccc3c(c2)OCCO3)cc1OC,-144*
O=C(CNC(=O)c1ccco1)Nc1ccc(Br)cc1,-142*
O=S1(=O)N=C(Nc2ccc(N3CCOCC3)c(Cl)c2)c2ccccc21,-193*
COc1ccc(-c2nnc(N(C)C(=O)C3CCCO3)s2)cc1 (centres undefined),-87*
O=C(NC(=S)Nc1ccc2c(c1)C(=O)c1ccccc1C2=O)c1ccc(F)cc1,-141*
O=C(COC(=O)c1ccccc1Cl)NCCC1=CCCCC1,-79*
Cc1ccc(C2=NNC(C(O)C(O)C(O)CO)S2)cc1 (centres undefined),-66*
Cc1ccc(NC(=S)N/N=C/c2ccc([N+](=O)[O-])s2)cc1,-74*
COc1ccc(NC(=S)c2ccccc2)cc1,-148*
